# This is a sample that favours compounds with a hit; in the whole collection about 5.7% have one here.
# rCAG RNA binder: binds r(CAG) RNA repeats | r(CAG) RNA repeat, TO-PRO-1 dye displacement fluorescence | inhibition, % at 3 µM | 370,000 compounds, 1.3% hits;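 active means inhibition above the plate cutoff, the mean of all test compounds on that plate plus 3 SD, cut at about 35% in these data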;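 further: 0% = DMSO alone and 100% = 100 µM mitoxantrone as full dye displacement; higher means more dye released from RNA so lower well fluorescence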
# MPTP block: blocks calcium-induced mitochondrial swelling | isolated mouse mitochondria, Ca2+ swelling absorbance, 30 min | inhibition, % at 10 µM | 360,000 compounds, 1.4% hits;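 active means inhibition of 50% or more, scaled per plate between neutral and stimulator controls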;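 further: 0% = DMSO wells given calcium and 100% = 1 mM EGTA wells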
# FAS TE block: inhibitors of human fatty acid synthase thioesterase domain; P49327; recombinant FAS-TE, OMFH fluorogenic substrate, fluorescence endpoint; inhibition, % at 15 µM; 360,000 compounds, 0.67% hits;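 active means compounds whose normalised, plate-corrected inhibition of enzyme fluorescence in the single-dose primary screen is 50% or more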;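 further: 0% = DMSO with enzyme and 100% = substrate without enzyme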
# GRIN3A LBD mod: modulates the human NR3A ligand-binding domain; NR3A LBD differential scanning fluorimetry, Tm shift; 0% = protein alone, 100% = glycine-bound protein; Tm shift relative to glycine control, % at 25 µM; 340,000 compounds, 2.5% hits; AID 1259313;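 active means melting temperature shift of at least 10% of the positive control shift, at one fixed dose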
# Myeloid diff MLP: promotes myeloid progenitor differentiation; calls only at 10 µM; 360,000 compounds, 1% hits; ER-HoxA9 myeloid progenitors, lysozyme-GFP differentiation, flow cytometry;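 active means normalized GFP-positive differentiation at or above the plate's own cutoff, the solvent-only control mean plus 3 SD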;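 further: cells exposed to compound for four days before flow analysis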
# rCAG binder conf: r(CAG) RNA repeat binding, confirmation; shares compounds with rCAG RNA binder; TO-PRO-1 dye displacement fluorescence; inhibition, % at 3 µM; 4,300 compounds, 70% hits;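 active means inhibition above a per-plate cutoff, the mean inhibition of sample wells plus 3 SD, cut at about 35% in these data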;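 further: loss of TO-PRO-1 fluorescence as compound displaces dye from 1x1 AA loop RNA; 0% = DMSO only wells and 100% = 100 µM mitoxantrone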
# dCAG dye counter: counter-screen for rCAG RNA binders: DNA CAG dye complex inhibitors. shares compounds with rCAG RNA binder. d(CAG) DNA oligo TO-PRO-1 dye displacement, fluorescence. inhibition, % at 3 µM. 4,300 compounds, 94% hits;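 active means inhibition above its plate's cutoff, the mean test-well inhibition plus 3 SD, cut at about 4.8% in these data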;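 further: 0% = DNA dye mix with DMSO and 100% = 100 µM mitoxantrone; hits displace the dye from DNA and so lower well fluorescence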
# DNA CAG DR: DNA CAG dye complex inhibition, dose response counter-screen | shares compounds with rCAG RNA binder | DNA CAG/GTC duplex TO-PRO-1 dye displacement fluorescence | IC50, µM | 250 compounds, 20% hits; in the data active means IC50 below about 10 µM
# * marks the source's active call; other numbers are inactive results; i = inactive; ? = inconclusive; / = not tested or not shown.
SMILES,rCAG RNA binder,MPTP block,FAS TE block,GRIN3A LBD mod,Myeloid diff MLP,rCAG binder conf,dCAG dye counter,others
O=C(NC1=N[C@@]2(C=C3CCCCC3n3c(=O)n(-c4ccccc4)c(=O)n32)[C@H](Cc2ccccc2)N1Cc1ccccc1)c1ccccc1 (some centres not stated),56*,/,/,/,/,53*,20*,
COC(=O)/C=C1\SC(=Nc2ccc(OC)cc2)NC1=O,0,-1,-6,0,i,/,/,
CCc1cc(C(=O)O)c(NC(=O)C(c2ccccc2)c2ccccc2)s1,41*,-2,0,1,i,36*,8.4*,
COc1cc(NS(=O)(=O)c2ccc(Nc3nc(-c4ccccc4)cs3)cc2)nc(OC)n1,87*,-2,6,27*,i,83*,54*,
N#Cc1c(C(F)(F)F)cc(-c2ccc(Cl)c(Cl)c2)nc1SCCN1CCOCC1,/,2,20,-2,i,/,/,
O=C1NN(c2ccccc2)C(=O)C1=Cc1ccccc1O,5,4,-10,/,i,/,/,
COc1ccccc1NS(=O)(=O)c1ccc(C)c(NS(=O)(=O)c2cc(C(=O)O)cc(C)c2C)c1,42*,-1,-5,4,i,20,7.3*,
NS(=O)(=O)c1ccc(N=Cc2c(O)n(-c3nccs3)c(=O)c3ccccc23)cc1,9,2,-5,-3,i,/,/,
Cc1cc(C)c2oc(C(=O)Nc3ccc(S(=O)(=O)Nc4nccs4)cc3)cc(=O)c2c1,68*,6,0,1,i,64*,29*,
COc1ccc(/C=N\NC(=O)c2cccc(Br)c2)c(OC)c1,0,-2,-9,-3,i,/,/,
Cc1ccc(S(=O)(=O)NC(=O)c2cc(C)n(-c3cc(S(=O)(=O)N4CCOCC4)ccc3N3CCCC3)c2C)cc1,36*,-3,-5,-11,i,49*,15*,
CCOC(=O)c1c(NC(=O)CSc2nnc(C)c(=O)[nH]2)sc2c1CCCC2,69*,7,-1,-7,i,66*,20*,
CCCC[n+]1ccn(-c2nc3ccccc3nc2[N-]S(=O)(=O)c2cccs2)c1,0,4,-2,1,i,/,/,
Cc1sc(-n2c(C)cc(/C=C3\SC(=S)NC3=O)c2C)c(C#N)c1C,69*,15,21,-25,i,76*,35*,
COc1ccc(-c2cc(C)nc(SCc3cccc(C(=O)O)c3)n2)cc1,47*,-1,-9,-1,i,49*,9.7*,DNA CAG DR=>30
CCNc1ccc(C(=O)OCC(=O)N(Cc2ccccc2)C(C)(C)C)cc1[N+](=O)[O-],0,3,39,-1,i,/,/,
Cc1ccc(C(C)C)c(OCC(=O)NS(=O)(=O)c2ccc(Cl)cc2)c1,51*,5,4,-1,i,36*,7.0*,
COc1ccc(/C=C2\SC(=S)N(CC(=O)N3CCN(C)CC3)C2=O)cc1,-2,3,-4,1,i,/,/,
O=C(CCCn1c(=O)c2cccn2c2cccnc21)NCc1cccc(Br)c1,-1,1,18,1,?,/,/,
COc1ccc(N2C(=O)c3ccccc3C2=O)cc1,-3,-1,3,0,i,/,/,
O=c1cc(O)nc(SCc2ccccc2)n1-c1ccc(Cl)cc1,27,-2,2,0,i,/,/,
Cn1cc(C(=O)N/N=C/C2=C(N3CCOCC3)C(=C/c3ccc([N+](=O)[O-])cc3)/CC2)ccc1=O,8,1,-8,0,i,/,/,
CN(c1ccccc1)c1ccc(/C=C(\CCC(=O)O)c2nc3ccccc3s2)cc1[N+](=O)[O-],71*,13,11,1,i,78*,37*,
COc1ccc2nc(-c3ccco3)c(-c3ccco3)nc2c1,59*,4,2,-1,i,32,13*,
COc1cc(-n2c(N)c(C(=O)NCc3ccco3)c3nc4ccccc4nc32)cc(OC)c1OC,15,2,4,-1,i,/,/,
COCCN(C(=O)COC(=O)c1ccc(C=O)cc1)c1c(N)n(Cc2ccccc2)c(=O)[nH]c1=O,7,-2,-6,-1,i,/,/,

# Bioassay records deposited in PubChem BioAssay by several laboratories.
